# Sampled rows, rich in hits. Any-hit rate of the full collection: about 2.2%.
# p47phox inh: blocks human p47phox regulatory protein of NADPH oxidases; P14598; p47phox/p22phox peptide binding, fluorescence polarization, 2 h; inhibition, % at 24.7 µM; actives 0.53% (n = 220,000);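 active = inhibition above about 30%, limit read from the data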;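 note: 0% = p47phox with labelled peptide and 100% = labelled peptide alone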
# Target sequence (P14598 whole entry, looked up): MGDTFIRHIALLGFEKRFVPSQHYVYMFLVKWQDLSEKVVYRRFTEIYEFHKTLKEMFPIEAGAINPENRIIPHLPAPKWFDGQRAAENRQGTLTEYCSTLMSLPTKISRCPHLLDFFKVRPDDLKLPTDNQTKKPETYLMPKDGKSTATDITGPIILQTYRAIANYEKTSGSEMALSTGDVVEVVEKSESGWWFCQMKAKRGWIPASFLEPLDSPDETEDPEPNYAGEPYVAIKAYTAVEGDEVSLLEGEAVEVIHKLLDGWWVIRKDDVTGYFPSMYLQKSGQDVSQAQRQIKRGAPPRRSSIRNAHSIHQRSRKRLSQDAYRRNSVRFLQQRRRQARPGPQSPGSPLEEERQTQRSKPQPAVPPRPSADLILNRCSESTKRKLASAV
# Ins promoter up: MIN6 insulin promoter up-regulation; MIN6 insulin promoter-GFP reporter, high-content imaging; active compounds read high; z-score at 5 µM; actives 0.3% (n = 190,000);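 active = z-score above 3 at 5 µM with at least 500 cells counted in the well; inconclusive = wells under 500 cells, flagged as cytotoxic or low count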
# DTT redox prof: compounds producing H2O2 with reducing agent – biochemical, NIH compound library profiling, artefact control for MLSCN library redox annotation, primary screen. DTT-dependent redox cycling H2O2, phenol red/HRP absorbance; 100% = 100 µM peroxide control, 0% = buffer. activation, % at 10 µM. actives 0.03% (n = 200,000). AID 878;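 active = activation of at least 50% relative to the plate's high and low controls in the primary single-dose screen; inactive = activation below 50%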;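 note: compound incubated with DTT at 0.8 mM final as the reducing agent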
# Autophagy HCS: autophagy modulation, high-content screen | MEF GFP-LC3 puncta imaging; test concentration mostly 10 µM | calls only at 10 µM (by protocol) | actives 0.98% (n = 190,000);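 active = percentage of spot-positive cells more than 3 SD above its plate mean, without a fluorescence outlier flag or 80% toxicity; inconclusive = no clear call, values can overlap the other calls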;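 note: spot-positive cell cutoff set from DMSO-treated cells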
# Arbovirus anti: arbovirus infection inhibition; arbovirus infection cell-based antiviral screen; inhibition, % at 10 µM; actives 0.37% (n = 200,000); AID 1251; in the data active = inhibition above about 30%
# Efa HMGR inh: inhibitors of class II HMG-CoA reductase from Enterococcus faecalis; purified E. faecalis HMGR, NADPH absorbance 340 nm kinetic; inhibition, % at 10 µM; actives 0.41% (n = 190,000);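 active = inhibition above a set limit, the median over all tested compounds plus 3 SD, cut at about 9.5% in these data; inconclusive = no clear call, values can overlap the other calls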;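 note: enzyme runs in reverse so mevalonate oxidation gives rising NADPH absorbance; 0% = complete reaction with DMSO and 100% = background rate lacking mevalonate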
# DTT redox conf: redox cycling H2O2 generation, confirmed | shares compounds with DTT redox prof | DTT-dependent redox cycling H2O2, phenol red-HRP absorbance | EC50, µM | actives 40% (n = 60) | AID 1234;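 active = EC50 under a set limit for hydrogen peroxide production with the reducing agent DTT present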
# * marks the source's active call; other numbers are inactive results; i = inactive; ? = inconclusive; . = no result given; + = active, no number.
SMILES,p47phox inh,Ins promoter up,DTT redox prof,Autophagy HCS,Arbovirus anti,Efa HMGR inh,DTT redox conf
COc1cccc(NC(=O)c2ccc(NC(=O)C3CC(=O)OC34CCCCC4)cc2)c1 (centres undefined),-3,0.31,4,i,-2,-2,.
CCOC(=O)c1c2c(n(C)c1C)C(=O)C(=O)c1ccc(Br)cc1-2,.,.,322*,i,.,.,0.04*
O=C(c1ccco1)N1CCN(C(=O)c2nn3cccnc3c2Cl)CC1,-11,.,1,i,5,-3,.
C=CCn1c(SCC(=O)c2ccccc2)nnc1-c1ccc2c(c1)OCO2,-18,0.68,0,i,-4,1,.
COc1ccccc1CNC(=O)C[n+]1ccccc1,-3,.,0,i,11,-10,.
O=C(CN1C(=O)NC(Cc2ccccc2)C1=O)Nc1ccc(F)cc1 (centres undefined),-3,-1.3,1,i,11,-1,.
COc1ccc(S(=O)(=O)NCCc2nnc3ccc(SCC(=O)Nc4nc(C)cs4)nn23)cc1,-2,1.2,0,i,6,1,.
CNC1=C(N(C(C)=O)c2ccc(Br)cc2)C(=O)c2ccccc2C1=O,-2,?,108*,i,-32,3,>50
O=S(=O)(Nc1cc2nc3ccccc3nc2n1Cc1ccccc1)c1ccc(Cl)cc1,-51,.,85*,+,-31,2,>50
CC(=O)Nc1cc(OC(C)=O)c2nonc2c1OC(C)=O,.,-0.18,113*,i,.,.,7.8*
CCOc1ccc2c(=O)c(Oc3ccccc3)c(C)oc2c1,-14,.,57*,i,0,-3,>50
CC(=O)Nc1ccc(/C(C)=N/NC(=O)c2ccncc2)cc1,-2,-0.16,-3,i,1,3,.
O=C(Nc1ccc(OC(F)(F)F)cc1)Nc1cccc([N+](=O)[O-])c1,-14,-4.6,0,i,-30,-10,.
Cc1cc(C)c(S(=O)(=O)/N=C2/C=C(Sc3ncn[nH]3)C(=O)c3ccccc32)cc1C,54*,1.1,143*,i,-37,6,23*
CC(=O)N(/N=C1\Sc2ccccc2C1=O)c1cccc(C)c1,-47,0.48,296*,i,-5,-9,26*
CC(C)CN(C(=O)COC(=O)c1ccc([N+](=O)[O-])o1)C1CCS(=O)(=O)C1 (centres undefined),5,0.1,122*,i,-7,-2,>50
O=C(COC(=O)c1ccc([N+](=O)[O-])s1)NCc1ccccc1,-11,0.07,113*,i,-3,-2,39*

# From PubChem BioAssay
